From PubChem BioAssay (Tox21) come the findings set out here.

SMILES strings stand for the structures. Inconclusive results are not listed. Values without a mark were called inactive. Activity calls are given as the source filed them. Unless noted, the call rests on the fitted dose curve; in most records, active means well fitted curve in the direction sought with a large enough effect in the repeat runs; inconclusive means weak or mixed curves; inactive means no such curve, though single readings can be large; an effect the other way counts as inactive or inconclusive. Non-standard residues stand in square brackets, D forms with d. Residues, ends and D or L forms follow the SMILES beside them. pGlu = O=C1CC[C@@H](C(=O)O)N1

Test [1] in a line: qHTS assay to identify aromatase inhibitors - cell viability counter screen (AID 743084;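 further: cells stimulated with testosterone during compound exposure; nearly all actives have a fitted effect of over 55% in size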; further: potency means the concentration at half of the fitted maximal effect). (qHTS replaces the single test concentration by a dilution series.)
Test [2] is described as follows: qHTS assay to identify small molecule that activate the aryl hydrocarbon receptor (AhR) signaling pathway - cell viability counter screen (AID 743086). Further: nearly all actives have a fitted effect of over 45% in size. Further: potency means the concentration at half of the fitted maximal effect. In outline: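 Cytotoxicity counter screen: CellTiter-Fluor signal (30 min, 37 C) in 4000 HepG2 cells/well carrying the DRE-luciferase reporter, following 24 h compound exposure at 37 C.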
For test [3], the target named is Peroxisome proliferator-activated receptor gamma (Homo sapiens) (UniProt P37231). Kind of test: qHTS assay to identify small molecule agonists of the peroxisome proliferator-activated receptor gamma (PPARg) signaling pathway (AID 743094; active means well fitted activation curve with a large enough effect in the signal ratio in the repeat runs, not every such curve was filed as active; the % refers to the signal ratio). The procedure, abridged: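 Reporter activation was scored by fluorescence of cleaved LiveBLAzer B/G substrate (1 h, room temperature) in PPARg-bla HEK293H cells previously treated 17 h at 37C with DMSO-dissolved compounds.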

The nature of test [4]: qHTS assay to identify small molecule phospholipidosis (PLD) inducers (AID 1259344; active means well fitted curve in the direction sought with a large enough effect; an effect the other way counts as inactive or inconclusive). In outline: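 Accumulated phospholipid, stained red by LipidTOX during 24 h compound treatment of HepG2 cells at 37 C, is quantified from images as pit number and intensity, normalised per cell using Hoechst-stained nuclei.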
The target of test [5] is Nuclear receptor subfamily 1 group I member 2 (Rattus norvegicus) (UniProt Q9R1A7). The experiment in a line: Rat pregnane X receptor (rPXR) activation by small molecules, qHTS assay (AID 1346983). Further: nearly all actives have a fitted effect of over 20% in size. Further: potency means the concentration at half of the fitted maximal effect. To be noted: rPXR luciferase reporter cells, One-Glo luminescence, 24 h; max activation: active compounds read high. The procedure, abridged: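 Luminescent readout (One-Glo luciferase, 30 min room temperature) followed 24 hr compound treatment at 37 C of rPXR cells plated 2,000 per well and preincubated 5hr; qHTS format with compounds delivered in DMSO.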

For test [6], the target named is Nuclear receptor subfamily 1 group I member 2 (Homo sapiens) (UniProt O75469). Kind of test: CYP3A4 induction through human pregnane X receptor (PXR) by small molecules, qHTS assay (AID 1346984). Further: nearly all actives have a fitted effect of over 40% in size. Further: potency means the concentration at half of the fitted maximal effect. The procedure, abridged:
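Induction measured in HepG2-based DPX-2 cells co-expressing human PXR and a CYP3A4 promoter-driven luciferase. After a 24-hour compound exposure, cells received CYP3A4 luciferin substrate at 3uM final for 3 hours, and light output was then recorded.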

Test [7] has the same target. The experiment in a line: Human pregnane X receptor (PXR) activation by small molecules, qHTS assay (AID 1346985). Further: nearly all actives have a fitted effect of over 40% in size. Further: potency means the concentration at half of the fitted maximal effect. The procedure, abridged:
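DPX-2 cells (HepG2 co-transfected with a PXR response element and a CYP3A4-promoter luciferase construct) were seeded at 2,000 per well, rested 5 hr at 37C, then exposed to DMSO-dissolved compounds for 24 hr. Activation was read as luciferase luminescence.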

Test [8] addresses Aryl hydrocarbon receptor (Homo sapiens) (UniProt P35869). Kind of test: qHTS assay to identify small molecule that activate the aryl hydrocarbon receptor (AhR) signaling pathway (AID 743085). Further: nearly all actives have a fitted effect of over 15% in size. Further: potency means the concentration at half of the fitted maximal effect.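 On activation: HG2L7.5c1 human HepG2 liver cells with stably integrated DRE-driven firefly reporter; series mostly up to about 70 µM.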 The procedure, abridged:
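Luminescence read-out: ONE-Glo reagent, 30 min at room temperature, in HG2L7.5c1 HepG2 reporter cells treated 24 h at 37C. Viability was measured beforehand by CellTiter-Fluor fluorescence after 30 min at 37C.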
On the % scale 0 is the no-effect control and ±100 the full control effect.

Sequence of Aryl hydrocarbon receptor (Homo sapiens) (P35869 whole entry, looked up): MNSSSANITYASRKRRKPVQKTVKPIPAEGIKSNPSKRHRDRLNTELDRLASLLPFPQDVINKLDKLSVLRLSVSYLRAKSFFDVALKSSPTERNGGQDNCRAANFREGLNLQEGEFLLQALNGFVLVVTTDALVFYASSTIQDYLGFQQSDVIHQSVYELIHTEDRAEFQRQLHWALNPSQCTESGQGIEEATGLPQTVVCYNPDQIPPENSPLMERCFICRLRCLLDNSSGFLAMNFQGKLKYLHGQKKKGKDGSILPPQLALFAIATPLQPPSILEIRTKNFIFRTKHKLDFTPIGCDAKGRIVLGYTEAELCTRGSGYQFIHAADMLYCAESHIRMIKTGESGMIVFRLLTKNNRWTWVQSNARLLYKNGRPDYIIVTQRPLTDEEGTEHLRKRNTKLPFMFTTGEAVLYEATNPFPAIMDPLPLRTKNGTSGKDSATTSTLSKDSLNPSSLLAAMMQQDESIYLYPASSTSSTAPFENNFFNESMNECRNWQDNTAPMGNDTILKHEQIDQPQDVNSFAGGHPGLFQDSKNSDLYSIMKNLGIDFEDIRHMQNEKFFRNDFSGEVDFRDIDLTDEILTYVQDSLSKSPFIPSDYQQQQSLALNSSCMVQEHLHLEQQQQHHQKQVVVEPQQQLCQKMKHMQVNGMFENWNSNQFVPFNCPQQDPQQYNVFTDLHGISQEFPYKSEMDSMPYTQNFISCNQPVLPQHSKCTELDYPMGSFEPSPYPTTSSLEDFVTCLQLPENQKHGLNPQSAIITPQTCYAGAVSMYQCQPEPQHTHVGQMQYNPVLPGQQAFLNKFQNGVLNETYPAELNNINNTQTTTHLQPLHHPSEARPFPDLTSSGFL
Sequence of Nuclear receptor subfamily 1 group I member 2 (Rattus norvegicus) (Q9R1A7 whole entry, looked up): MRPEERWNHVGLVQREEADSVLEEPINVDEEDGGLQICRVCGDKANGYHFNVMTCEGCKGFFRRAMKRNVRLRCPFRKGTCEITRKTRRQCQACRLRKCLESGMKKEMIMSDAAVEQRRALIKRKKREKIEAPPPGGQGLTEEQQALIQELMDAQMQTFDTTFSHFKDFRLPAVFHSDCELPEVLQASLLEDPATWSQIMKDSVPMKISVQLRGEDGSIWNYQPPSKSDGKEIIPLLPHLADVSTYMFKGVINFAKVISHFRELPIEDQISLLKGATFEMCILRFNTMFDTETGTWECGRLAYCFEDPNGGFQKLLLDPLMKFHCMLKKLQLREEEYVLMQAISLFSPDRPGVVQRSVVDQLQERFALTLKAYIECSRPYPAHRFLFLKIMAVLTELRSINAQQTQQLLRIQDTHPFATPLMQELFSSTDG
Sequence of Peroxisome proliferator-activated receptor gamma (Homo sapiens) (P37231 whole entry, looked up): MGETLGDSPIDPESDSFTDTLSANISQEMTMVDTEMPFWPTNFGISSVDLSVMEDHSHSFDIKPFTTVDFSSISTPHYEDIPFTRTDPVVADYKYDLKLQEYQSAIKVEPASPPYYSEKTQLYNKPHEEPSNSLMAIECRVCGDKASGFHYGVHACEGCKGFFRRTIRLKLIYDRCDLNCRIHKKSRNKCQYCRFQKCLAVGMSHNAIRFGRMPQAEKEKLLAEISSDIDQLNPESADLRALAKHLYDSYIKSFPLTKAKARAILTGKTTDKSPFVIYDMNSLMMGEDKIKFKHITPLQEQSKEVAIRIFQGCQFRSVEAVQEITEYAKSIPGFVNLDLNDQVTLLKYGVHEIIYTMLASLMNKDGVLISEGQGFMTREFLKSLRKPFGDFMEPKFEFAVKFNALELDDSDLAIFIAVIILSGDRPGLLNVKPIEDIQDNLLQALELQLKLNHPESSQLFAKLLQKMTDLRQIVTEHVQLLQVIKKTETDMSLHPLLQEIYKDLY

As for `CC[C@H](C)[C@H](NC(=O)[C@H](Cc1ccccc1)NC(=O)[C@H](C)NC(=O)[C@H](CC(=O)O)NC(=O)[C@H](CCCCN)NC(=O)[C@H](CO)NC(=O)[C@@H]1CCCN1C(=O)[C@@H]1CCC(=O)N1)C(=O)NCC(=O)N[C@@H](CC(C)C)C(=O)N[C@@H](CCSC)C(N)=O` ([pGlu]PSKDAFIGLM-NH2), the Potency entry in test [1], in test [2], in test [3], in test [4], in test [6] and in test [7] was “inactive” in each case. Moreover, in test [5], the max activation is -3.14%.

As for `NS(=O)(=O)c1cc2c(cc1Cl)NC(Cc1ccccc1)NS2(=O)=O` (configuration not stated), the Potency entry in test [1], in test [2], in test [4], in test [6] and in test [7] was “inactive” throughout. In addition, the max activation in test [5] was -1.36%.

Regarding `NC(Cc1ccccc1)C(=O)O` (configuration not stated), the Potency entry in test [1], in test [2], in test [3], in test [4], in test [6] and in test [7] was “inactive” in each case. In test [5], the max activation was 14.8%.

In the case of `CC(=O)N[C@@H]1C(O[C@H]2O[C@H](C(=O)O)C(O)[C@H](O)[C@H]2O)[C@H](O)[C@@H](CO)O[C@H]1O[C@@H]1C(C(=O)O)O[C@@H](O[C@H]2[C@H](O)[C@@H](CO)OC(O)[C@@H]2NC(C)=O)[C@H](O)[C@H]1O` (some centres not stated), the Potency result in test [1], in test [2], in test [3], in test [4], in test [6] and in test [7] was “inactive” in each case. Moreover, the max activation in test [5] was -1.09%.

Consider `O=P(O)(O)OC[C@H]1O[C@](O)(COP(=O)(O)O)[C@@H](O)[C@@H]1O`, for which the Potency entry in test [1], in test [8], in test [3], in test [4], in test [6] and in test [7] was “inactive” throughout. Also, the max activation in test [5] was -2.72%.

For `CO[C@@H]1[C@@H](O[C@@H]2O[C@H](C)[C@@H](O[C@H]3C[C@@](C)(O)[C@@H](OC(=O)CC(C)C)[C@H](C)O3)[C@H](N(C)C)[C@H]2O)[C@@H](CC=O)C[C@@H](C)C(=O)/C=C/C2OC2C[C@@H](C)OC(=O)C[C@H]1OC(C)=O` (some centres not stated), the Potency result in test [8], in test [4], in test [6] and in test [7] was “inactive” in each case. Further, the max activation in test [5] is -11.7%.

As for `COc1ccc(C2(C#N)CCC(C(=O)O)CC2)cc1OC1CCCC1` (configuration not stated), the Potency entry in test [1], in test [2], in test [4], in test [6] and in test [7] was “inactive” each time. The max activation in test [5] was -0.133%.

`CCN(CC)CCC(=O)N1c2ccccc2Sc2ccc(C(F)(F)F)cc21`: the Potency result in test [1], in test [8], in test [3] and in test [4] was “inactive” each time. The max activation in test [5] was -1.59%. The Potency in test [6] was 1 µM (active); in test [7] it was 6.31 µM (active).

For the molecule `O=C(Cc1cccs1)N[C@@H]1C(=O)N2C(C(=O)[O-])=C(C[n+]3ccccc3)CS[C@H]12`, the Potency entry in test [1], in test [2], in test [3], in test [4], in test [6] and in test [7] was “inactive” throughout. In addition, in test [5], the max activation was -1.81%.

As to `O=S(=O)(O)c1cc(O)c2c(N=Nc3ccc(Nc4ccccc4)c4c(S(=O)(=O)O)cccc34)cc(S(=O)(=O)O)cc2c1`, the Potency in test [1] was 16.8 µM (active); in test [2], 11.9 µM (active). Moreover, the Potency entry in test [3], in test [4], in test [6] and in test [7] was “inactive” each time. For the same molecule, the max activation in test [5] was -12%.

With `COc1ccc2cc([C@H](C)CO)ccc2c1`, the Potency entry in test [1], in test [2], in test [3], in test [4], in test [6] and in test [7] was “inactive” in each case. Also, the max activation in test [5] is -2.68%.

In the case of `CCCCC(=O)O[C@H]1CC[C@H]2[C@@H]3CCc4cc(O)ccc4[C@H]3CC[C@]12C`, the Potency entry in test [1], in test [3], in test [4], in test [6] and in test [7] was “inactive” throughout. The max activation in test [5] was -1.73%.

In the case of `C#C[C@]1(O)CC[C@H]2[C@@H]3CCC4=CC(=O)CC[C@@H]4[C@H]3C(=C)C[C@@]21CC`, the Potency entry in test [1], in test [8], in test [2], in test [3], in test [4] and in test [6] was “inactive” in each case. The Potency in test [5] is 7.94 µM (active).

Turning to `C=CCNC1=C2C[C@@H](C)C[C@H](OC)[C@H](O)[C@@H](C)/C=C(\C)[C@H](OC(N)=O)[C@@H](OC)/C=C\C=C(/C)C(=O)NC(=CC1=O)C2=O`, the Potency result in test [8], in test [2], in test [4] and in test [6] was “inactive” throughout. The max activation in test [5] is -14.2%. In addition, in test [7], the Potency is 6.31 µM (active).

`NC(=O)OC[C@@H]1[C@H](NC(=O)/C(=N\OCC(=O)O)c2csc(N)n2)C(=O)N1S(=O)(=O)O`: the Potency result in test [2], in test [4], in test [6] and in test [7] was “inactive” in each case. Further, the max activation in test [5] is -2.39%.

As to `CC(CCc1ccc(O)cc1)NCC(O)c1ccc(O)cc1` (configuration not stated), the Potency entry in test [8], in test [2], in test [3], in test [4], in test [6] and in test [7] was “inactive” in each case. The max activation in test [5] is -0.789%.

Consider `C#C[C@]1(O)CC[C@H]2[C@@H]3CCC4=CCCC[C@@H]4[C@H]3C(=C)C[C@@]21CC`, for which the Potency entry in test [1], in test [8], in test [2], in test [3], in test [4] and in test [6] was “inactive” throughout. Besides, in test [5], the max activation was -4.59%.

In the case of `CC(C)(C)NCC(O)c1ccc(O)c(CO)n1` (configuration not stated), the Potency entry in test [2], in test [4], in test [6] and in test [7] was “inactive” each time. Also, the max activation in test [5] was -0.193%.

As to `CCCC(=O)O[C@]1(C(=O)COC(C)=O)CC[C@H]2[C@@H]3C[C@H](F)C4=CC(=O)C=C[C@]4(C)[C@@]3(F)[C@@H](O)C[C@@]21C`, the Potency entry in test [8], in test [2], in test [4], in test [6] and in test [7] was “inactive” each time. Also, the Potency in test [5] is 2.51 µM (active).

Consider `Cn1c(O)c(N=NC(N)=S)c2ccccc21`, for which the Potency is 1.06 µM (active) in test [8], 2.98 µM (active) in test [2] and 14.1 µM (active) in test [7]. In addition, the Potency entry in test [4] and in test [6] was “inactive” each time. Further, the max activation in test [5] is 1.06%.

For the molecule `O=[n+]1ccn([O-])c2ccccc21`, the Potency result in test [2], in test [4], in test [6] and in test [7] was “inactive” each time. Moreover, the max activation in test [5] is -1.36%.

As for `COc1cc2c(cc1OC)CC(=O)N(CCCN(C)C[C@H]1Cc3cc(OC)c(OC)cc31)CC2`, the Potency result in test [1], in test [8], in test [2], in test [3], in test [4] and in test [6] was “inactive” each time. Also, in test [5], the max activation is -0.416%.

`C#C[C@]1(O)CC[C@H]2[C@@H]3CCC4=C/C(=N/O)CC[C@@H]4[C@H]3CC[C@@]21CC`: the Potency result in test [8], in test [2], in test [4] and in test [6] was “inactive” each time. The max activation in test [5] was 6.76%. Also, in test [7], the Potency was 4.47 µM (active).

On to `Nc1ncnc2c1ncn2[C@@H]1O[C@H](COP(=O)(O)OP(=O)(O)OP(=O)(O)O)[C@@H](O)[C@H]1O`, for which the Potency entry in test [8], in test [2], in test [4], in test [6] and in test [7] was “inactive” throughout. Besides, the max activation in test [5] is 2.22%.
